Experimental data from PubChem BioAssay AID2314 (National Center for Advancing Translational Sciences (NCATS), 2010).
Where “and” joins values, the source holds several entries; their conditions need not be identical. Identical values can stand only once. The campaign covered roughly 300,000 compounds. About 37,000 (12%) were called active. This is one part of a sample in which actives are shown more often than they occur. No stated cut-off is given here; in the data, active means max response mostly above about 13% (no sharp cut-off); inactive means mostly below about 14%. Some structures have more than one record in an assay (separate samples or runs), and their calls can disagree.

Assay: Cycloheximide Counterscreen for Small Molecule Inhibitors of Shiga Toxin; further: read at 38.3 µM for the half of the compounds with a filed dose; 0% is about no effect
Settings: cell reporter, cycloheximide protein synthesis inhibition counterscreen; stronger effect = higher value
For `CCC(Cc1ccccc1)NC(=O)C1CCCCC1` (configuration not stated), the max response was 5.22% (inactive).
In the case of `O=C(Nc1nnc(SCc2c(Cl)cccc2Cl)s1)c1cccc([N+](=O)[O-])c1`, the max response is reported as 8% (inactive).
With `Cc1ccc(N)cc1-n1c(C)ccc1C` the max response was 23.9% (active).
For `CN(C)c1ccc(/C=N/NC(=O)c2ccc(Cn3cc(Br)cn3)o2)cc1`, the max response was 56.4% (active).
With `COc1ccccc1OCC(O)CN1CCOCC1` (configuration not stated) the max response was -1.33% (inactive).
For `CC(NC(=O)CCC(=O)N1CCN(S(=O)(=O)c2ccc(Cl)cc2)CC1)c1ccccc1` (configuration not stated), the max response was 4.89% (inactive).
In the case of `CCCOC(=O)C1=C(C)NC2=C(C(=O)C(C(=O)OC)C(C)C2)C1c1ccc(N(C)C)cc1` (configuration not stated), the max response is reported as 12.3% (inactive).
In the case of `CCOCC(=O)NCc1ccc2c(c1)cc(C)n2C`, the max response is reported as 0.782% (inactive).
In the case of `CN1CCN(S(=O)(=O)c2cccc(C(=O)O)c2)CC1`, the max response is reported as -8.28% (inactive).
For `CN(Cc1ccccc1Cl)C(=O)C1CCC(=O)N(CCc2cccc(F)c2)C1` (configuration not stated), the max response was 10% (inactive).
With `O=S(=O)(Nc1nccs1)c1ccc2c(c1)OCCO2` the max response was 13.4% (inactive).
With `CC(=O)Nc1ccc(/C(C)=N/NC(=O)CN(c2ccccc2Br)S(C)(=O)=O)cc1` the max response was 8.32% (inactive).
For `NC(=O)C1CCN(Cc2nc3c(Br)cc(Br)cc3c(=O)[nH]2)CC1`, the max response was 4.18% (inactive).
For `CC(C)c1ccc(C(=O)NCCCc2ccccc2)cc1`, the max response was 46.9% (active).
In the case of `O=C1CSC(=S)N1/N=C/c1ccc(O)c([N+](=O)[O-])c1`, the max response is reported as 2.96% (inactive).
With `N#CCC(=O)NC1CCC(CC2CCC(NC(=O)CC#N)CC2)CC1` (configuration not stated) the max response was -6.39% (inactive).
For `CCNC(=O)NC(=O)C(C)OC(=O)c1cc(S(=O)(=O)N2CCCCCC2)ccc1OC` (configuration not stated), the max response was 15.1% (inactive).
For `CCOc1cc(/C=N/O)ccc1OCc1ccccc1F`, the max response was 30.7% (active).
For `CN(C)c1ccc(NC(=S)N(CCc2ccccc2)C2CC(=O)N(c3c(Cl)cccc3Cl)C2=O)cc1` (configuration not stated), the max response was 9.01% (inactive).
For `CCOc1ccc2nc(/N=C/c3nc(-c4ccccc4)oc3O)sc2c1`, the max response was -1.31% (inactive).
In the case of `CCC(=O)NC(=Nc1nc2ccccc2s1)NC(=O)CC`, the max response is reported as 28.7% (active).
With `Cc1ccc(SCC(=O)Nc2ccc3c(c2)OCCO3)cc1` the max response was 73.6% (active).
For `Cc1nnc(-c2ccc(Oc3ccc(C)c(C)c3)c([N+](=O)[O-])c2)o1`, the max response was 4.56% (inactive).
In the case of `Cc1ccc(S(=O)(=O)N(CCCN(C)C)Cc2ccc3c(c2)OCO3)cc1`, the max response is reported as 1.74% (inactive).
With `O=C(Nc1nnc(-c2ccccc2F)s1)c1ccccc1F` the max response was 17.9% (active).
With `CC(=O)Nc1ccc(NC(=O)C2CCCN(S(=O)(=O)c3ccc(Cl)cc3)C2)cc1` (configuration not stated) the max response was -5.06% (inactive).
With `CCN(CC)CCCNC(=S)N(CCO)Cc1cc2cc3c(cc2[nH]c1=O)OCO3` the max response was -1.33% (inactive).
In the case of `COc1ccc(NC(=S)N2CCCC(CO)C2)c(OC)c1` (configuration not stated), the max response is reported as -1.58% (inactive).
For `CCCc1cc(=O)oc2cc(OCC(=O)Nc3ccc(CN4CCOCC4)cc3)c(Cl)cc12`, the max response was -3.2% (inactive).
For `CN(C)/N=C/c1cn(-c2ccccc2)nc1-c1cccnc1`, the max response was 6.55% (inactive).
For `O=C(Cc1ccccc1)N/N=C/c1ccc(Cl)cc1Cl`, the max response was 12% (inactive).
In the case of `COc1ccc(C2/C=C\CN(S(=O)(=O)c3cccs3)CC(=O)N2Cc2ccc(F)cc2)cc1` (configuration not stated), the max response is reported as 8.73% (inactive) and 13.8% (active).
In the case of `Cc1cc2occ(CC(=O)NNC(=O)c3ccccc3F)c2cc1C`, the max response is reported as -1.94% (inactive).
For `CCCc1c(C(=O)O)cnn1-c1ccc(Cl)cc1`, the max response was -0.801% (inactive).
With `CN(Cc1ccccc1)C(=O)C(=O)c1cn(CC(=O)N2CCCC2)c2ccccc12` the max response was -3.43% (inactive).
With `Cc1c(C(=O)N/N=C/c2ccccc2)[nH]c2c([N+](=O)[O-])cccc12` the max response was 1.12% (inactive).
With `O=C(OCc1ccc([N+](=O)[O-])cc1)C1CC(=O)N(Cc2ccccc2Cl)C1` (configuration not stated) the max response was 5.26% (inactive).
With `O=C(/C=C/Sc1ncn[nH]1)c1ccc(Cl)cc1` the max response was 35.4% (active).
With `C=CCSc1nnc(NC(=O)c2ccc(NC(C)=O)cc2)s1` the max response was 14.5% (active).
With `COc1ccc(N2CCN(C(=O)CCSCc3ccccc3F)CC2)cc1` the max response was 7.14% (inactive).
With `O=c1[nH]c(CN2CCOCC2)nc2scc(-c3ccccc3)c12` the max response was 9.91% (inactive).
With `N#CCSc1nc2ccc(N3CCOCC3)cc2c(=O)n1CCc1ccccc1` the max response was 10.2% (inactive).
With `COc1ccc(C2/C(=C(/O)c3ccc4c(c3)CC(C)O4)C(=O)C(=O)N2Cc2ccncc2)cc1` (configuration not stated) the max response was -3.17% (inactive).
For `CC(C)(C)c1ccc(C(=O)NNC(=O)Cc2ccccc2)cc1`, the max response was 37.7% (active).
In the case of `CCOC(=O)Nc1ccc(S(=O)(=O)N(C)C(C)C)cc1`, the max response is reported as 2.33% (inactive).
For `COc1ccc(NC(=O)C(Br)C(C)C)cc1` (configuration not stated), the max response was 10.3% (inactive).
With `O=C1OC(/C=C/c2ccccc2)=NC/1=C/c1ccco1` the max response was -1.15% (inactive).
With `Cc1cc(C)nc(N2CCC(C(=O)Nc3ccc4c(c3)OCCO4)CC2)n1` the max response was 11.4% (inactive).
For `CCOC(=O)C1CCN(S(=O)(=O)c2ccc3c(c2)N(C(C)=O)CCO3)CC1`, the max response was 2.65% (inactive).
For `Nc1nonc1-n1nnc(C(=O)N/N=C/C2CCCCC2)c1-c1ccccc1`, the max response was -3.53% (inactive).
With `CCC1CCCCN1C(=S)Nc1ccc(C(C)=O)cc1` (configuration not stated) the max response was 8.58% (active).
In the case of `Cc1cc(=O)[nH]c(Nc2cccc(Br)c2)n1`, the max response is reported as -1.7% (inactive).
In the case of `COc1ccc(-c2nn(-c3ccccc3)cc2/C=C2/SC(=S)N(CCCC(=O)O)C2=O)c(C)c1`, the max response is reported as -2.33% (inactive).
In the case of `Cc1nc(CN(C)C(=O)CC2C(=O)NCCN2Cc2ccc(F)cc2)cs1` (configuration not stated), the max response is reported as -1.31% (inactive).
In the case of `CC(Sc1nc(-c2ccccc2)cc(C(F)(F)F)n1)C(=O)Nc1ccc2c(c1)OCO2` (configuration not stated), the max response is reported as -1.84% (inactive).
In the case of `CCOC(=O)/C(=N\Nc1ccccc1[N+](=O)[O-])c1csc(Nc2ccccc2)n1`, the max response is reported as 11.6% (inactive).
With `Nc1nnnn1CC(=O)N/N=C/c1ccc(-c2cccc(Cl)c2)o1` the max response was 12.6% (inactive).
In the case of `CN(C)C(=O)CCC(=O)N1CCCCC1C(=O)Nc1ccc(Oc2ccccc2F)cc1` (configuration not stated), the max response is reported as -1.6% (inactive).
In the case of `CN(C)CCCN(C(=O)c1ccc(S(=O)(=O)N2CCCCCC2)cc1)c1nc2ccc(Br)cc2s1`, the max response is reported as 11.5% (active).
In the case of `COc1cccc(-c2nn(-c3ccccc3)cc2/C=C(\C#N)C(=O)NCCCn2ccnc2)c1`, the max response is reported as 10.5% (inactive).
With `COc1ccc(OC)c(C2C3=C(N=c4s/c(=C\c5cccc(O)c5)c(=O)n42)c2ccccc2CC3)c1` (configuration not stated) the max response was -1.53% (inactive).
In the case of `O=C(NCCCn1ccnc1)Nc1ccc(Cl)cc1Cl`, the max response is reported as -6.88% (inactive).
In the case of `Cc1ccc(C)c(CSc2nc(-c3ccco3)nc3c2c(=O)n(C)c(=O)n3C)c1`, the max response is reported as -2.42% (inactive).
In the case of `Cc1cccc(N(Cc2ccccc2)C(=O)c2ccccc2F)c1`, the max response is reported as 13.7% (inactive).
In the case of `CC1CCN(C(=O)CCc2nnc3ccc(NCc4ccco4)nn23)CC1`, the max response is reported as -0.588% (inactive).
For `Cc1noc(C)c1S(=O)(=O)Nc1cc(C(F)(F)F)ccc1N1CCOCC1`, the max response was 1.06% (inactive).
For `COc1cc(Cl)c(C)cc1NC(=O)CN1CCCCCC1`, the max response was 0.423% (inactive).
With `NC(=O)c1cc2ccccc2o/c1=N/NC(=O)c1cccc(F)c1` the max response was 8.31% (inactive).
In the case of `CC1(C)COC(c2cccn2Cc2ccccc2Cl)=N1`, the max response is reported as 2.16% (inactive).
For `COc1ccc2nc(NC(=O)NC3CCCCC3)sc2c1`, the max response was 47.7% (active).
For `CN(C)Cc1c(C(=O)N/N=C/c2ccccc2OCc2ccc(F)cc2)nnn1-c1nonc1N`, the max response was -5.05% (inactive).
With `Cc1ccc(S(=O)(=O)/N=C(\CN2CCOCC2)N2CCOCC2)cc1` the max response was -4.56% (inactive).
For `O=C(Nc1nnc(CCc2ccccc2)s1)C1CCCO1` (configuration not stated), the max response was 14.8% (active).
With `Cc1nn(Cc2ccc(C(=O)N3N=C(C(F)F)CC3(O)C(F)F)cc2)c(C)c1[N+](=O)[O-]` (configuration not stated) the max response was -2.42% (inactive).
In the case of `CSc1cccc(NC(=S)N(C(C)C)C(C)c2ccccn2)c1` (configuration not stated), the max response is reported as 9.01% (inactive).
In the case of `COc1ccccc1C(=O)N(Cc1ccc(C)o1)C1CCS(=O)(=O)C1` (configuration not stated), the max response is reported as 1.49% (inactive).
With `Cc1nc2cc(C(F)(F)F)ccc2n1CCNc1nc(-c2cc(Cl)c(N)c(Cl)c2)cs1` the max response was -1.25% (inactive).
In the case of `CCC(C)Sc1nnc(-c2c[nH]c3ccccc23)n1CCOC` (configuration not stated), the max response is reported as -2.17% (inactive).
With `Clc1ncn(CCOc2ccccc2)c1Cl` the max response was -2.48% (inactive).
In the case of `CN1CCN(c2ccc(NC(=O)c3ccccc3)cc2)CC1`, the max response is reported as 30.4% (active).
With `COc1ccc(CNC(=O)C2CCN(C(=O)c3ccco3)CC2)cc1` the max response was -5.74% (inactive).
For `Cc1cc(NC(=O)CN2CCCCC2C)nc2c1c(=O)oc1ccccc12` (configuration not stated), the max response was 0.268% (inactive).
For `C=C1CCN(C(CC(C)C)C(=O)N2CCOCC2)S(=O)(=O)c2ccccc21` (configuration not stated), the max response was 4.95% (inactive).
In the case of `COCC(C)NC(=O)c1ccc(-n2nc(C(F)(F)F)cc2-c2cccs2)cc1` (configuration not stated), the max response is reported as 1.01% (inactive).
With `COc1ccc2c(c1OC)C(=O)N(c1ncn[nH]1)C2` the max response was 2.6% (inactive).
For `CCOC(=O)/C(C#N)=C/c1ccc(N2CCCCC2)cc1`, the max response was 40.9% (active).
In the case of `COc1ccc(/C=C(/NC(=O)c2ccc(C)cc2)c2nc3ccccc3[nH]2)cc1OC`, the max response is reported as -2.64% (inactive).
In the case of `Nc1nnnn1/N=C/c1cccc(Br)c1`, the max response is reported as -1.37% (inactive).
For `Cc1cccc2c1N(CCOc1ccccc1)C(=O)C2=O`, the max response was 8.28% (inactive).
For `Cn1c(C(=O)OC(C(=O)NC2CCCCC2)c2ccccn2)cc2sccc21` (configuration not stated), the max response was -2.24% (inactive).
With `Cc1ccc(C(=O)N/C(=C\c2ccc(F)cc2)C(=O)NCCN2CCOCC2)cc1` the max response was -2.99% (inactive).
For `COc1ccccc1-c1nnc(NC(=O)c2cccc(N3C(=O)CCC3=O)c2)o1`, the max response was -0.976% (inactive).
